The values that follow come from PubChem BioAssay (NCI).

Structures are written as SMILES. Compounds without any hit were thinned out: in the full panel of roughly 83,000, 20% have a hit.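 The test compound was applied at a single concentration to cells in 96-well plates for 48 hours, and percent growth was recorded.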 A number with no mark means an inactive call. Activity calls are given as the source filed them. The calls were made as follows: active = growth percent below 10; inactive = the rest.

Experiment in all cases: NCI-60 one-dose screen, 48 h (100 = growth as untreated, 0 = no growth, -100 = all killed)
Common to all, as to conditions: 10 µM unless noted

Assay [1] relates to NCI-H23 lung.
For assay [2], the system named is NCI-H226 lung.
Assay [3] deals with NCI-H322M lung.
Assay [4] has as its system HOP-62 NSCLC.
For assay [5], the system named is NCI-H460 lung.
Assay [6] deals with A549/ATCC NSCLC.
For assay [7], the system named is 786-0 renal.
Assay [8] relates to COLO 205 colon.
Assay [9] has as its system DU-145 prostate.
The test system of assay [10] is K-562 leukemia.
In assay [11] the test system is MALME-3M melanoma.
The test system of assay [12] is MDA-MB-231 breast.
The test system of assay [13] is RXF 393 renal.
The subject of assay [14] is SF-268 CNS.
Assay [15] has as its system SF-295 CNS.
Assay [16] has as its system SF-539 CNS.
For assay [17], the system named is UACC-257 melanoma.
Assay [18] concerns M14 melanoma.
Assay [19] concerns NCI-H522 lung.

As for `CN1C2CCC1/C(=C\c1ccc(Cl)cc1)C(=O)/C2=C/c1ccc(Cl)cc1`, the growth in assay [1] is 62.4%; in [2] it was 73.8%; in assay [3], 72.4%; in assay [4], 85.8%; in assay [5], 47%; in [6], 63.7%. Moreover, the growth in assay [7] was 75.4%; in assay [8], 41.7%; in assay [9], 41.8%; in [10], 34.3%; in assay [11], 73.7%; in assay [12], 67%. Also, the growth in assay [13] was 87.2%; in [14], 60.5%; in assay [15] it was 77.4%; in assay [16], 91.5%; in assay [17] it was 60.9%; in assay [18], 63.8%.

On to `Cn1c(=O)c2c(nc(N/N=C/c3ccccc3Cl)n2C)n(C)c1=O`, for which the growth in [1] is 94.4%; in [2] it was 107%; in assay [3] it was 116%; in assay [4], 112%; in assay [5] it was 120%; in assay [6] it was 107%. Besides, the growth was 97.8% in assay [7]; 113% in assay [8]; 140% in assay [9]; 100% in assay [10]; 109% in [11]; 100% in assay [12]. Besides, the growth in [13] was 112%; in assay [14], 124%; in assay [15], 101%; in assay [16], 87.2%; in assay [17], 94.8%; in assay [18], 103%.

For the compound `CN(C)c1nc(-c2cccs2)n2nc(-c3ccco3)cc2n1`, the growth in [1] is 87.2%; in assay [2], 90.2%; in assay [3], 106%; in assay [4] it was 106%; in [5] it was 98.4%; in [6] it was 101%. The growth in assay [7] is 96.1%; in assay [8] it was 126%; in assay [9], 116%; in assay [10], 106%; in [11] it was 121%; in [12], 82.6%. For the same compound, the growth in assay [13] was 83.7%; in assay [14], 104%; in [15], 106%; in assay [16], 93.6%; in assay [17], 113%; in [18], 98%.

As for `CCN1C(=O)N(CC)C2C1NN=c1s/c(=C\c3ccc(Br)cc3)c(=O)n12` (stereo unspecified), the growth in assay [1] was 29.2%; in [2], 50.7%; in assay [3], 45.5%; in assay [4] it was 23.8%; in assay [5], 7.34% (active); in [6], 19.7%. The growth in assay [7] was 23.6%; in [8] it was -34.6% (active); in [9] it was 6.46% (active); in assay [10] it was 4.55% (active); in assay [11] it was 52.2%; in assay [12] it was 25.9%. The growth in assay [13] was 40.5%; in assay [14], 36.1%; in [15], 17.4%; in assay [16], -5.08% (active); in assay [17], 23.5%; in [18], 7.42% (active).

For `O=S1(=O)NCCCN1CCNc1nccc(-c2c(-c3cccc(O)c3)nc3sccn23)n1`, the growth in assay [1] was 83.7%; in [2], 84.9%; in [3], 85.1%; in [4], 118%; in assay [5], 67.1%; in assay [19], 76%. In addition, the growth in [6] was 124%; in assay [7], 59.3%; in [8], 32.6%; in assay [9], 74.2%; in assay [11] it was 17.3%; in assay [12], 50.7%. Besides, the growth is 64.3% in assay [13]; 81.3% in [14]; 112% in assay [15]; 70.3% in [16]; 39.9% in assay [17]; 7.6% (active) in assay [18].

In the case of `O=C1/C=C/[C@@H](O)[C@@H]2C[C@@H](O)C[C@H]2/C=C/CCC[C@H]([C@@H](O)CO)O1`, the growth in [1] is 93%; in assay [2], 106%; in assay [3], 91.9%; in [4], 108%; in assay [19] it was 92.8%; in [6], 96.1%. The growth in [7] is 50.3%; in [8] it was 94.3%; in [9], 135%; in assay [10], 95.2%; in [11], 64.4%; in [12] it was 91.6%. For the same compound, the growth in assay [13] was 24.9%; in assay [14], 60.8%; in assay [15], 87.7%; in assay [16], 74.3%; in assay [17] it was 69.3%; in [18] it was 68.8%.

In the case of `c1coc(CNc2c3ccccc3nc3ccccc23)c1`, the growth in assay [1] is 63.6%; in assay [2], 62.9%; in [3] it was 65%; in [4] it was 69.6%; in assay [19], 47.3%; in assay [6] it was 61.9%. The growth in assay [7] was 65.7%; in [8], 35.2%; in [9], 76%; in assay [10], 44.7%; in assay [11], 90.4%; in assay [12] it was 60.5%. The growth in assay [13] is 61.5%; in assay [14], 85.7%; in assay [15], 53.9%; in assay [16], 65.9%; in assay [17], 81.7%; in assay [18], 79.7%.

For the compound `Clc1ccccc1CNc1c2ccccc2nc2ccccc12`, the growth in [1] is 21.6%; in assay [2], 38.9%; in assay [3], 27%; in [4], 40.9%; in [19], 28.5%; in assay [6], 19.2%. Further, the growth was 24.5% in assay [7]; 0.525% (active) in assay [8]; 31.8% in assay [9]; 5.33% (active) in assay [10]; 19% in [11]; 29% in assay [12]. The growth is 15% in [13]; 46.6% in assay [14]; 21.7% in assay [15]; 6.15% (active) in [16]; 44.3% in assay [17]; 18.1% in assay [18].

Regarding `CC(=O)Oc1c(Cl)c(Cl)c(Cl)c(Cl)c1Cl`, the growth in assay [1] is 95.3%; in assay [2] it was 103%; in [3] it was 92.3%; in assay [4], 95.9%; in [19], 90.2%; in assay [6], 85.9%. The growth in assay [7] was 100%; in assay [8], 106%; in assay [9], 105%; in assay [10], 101%; in assay [11], 91.7%; in [12], 86.3%. In addition, the growth is 116% in assay [13]; 96.1% in assay [14]; 97.7% in assay [15]; 86.3% in assay [16]; 94.1% in [17].
